# Source: PubChem BioAssay (EPA / NIEHS)
# Activity calls are given as the source filed them. Rule for the calls: active = hit-call score of the fitted dose curve at least 0.9, where 1 is the maximum; inactive = score below 0.9.
# Key:
# [1] = read-out: Macrophage colony-stimulating factor (MCSF), CSF1 (gene 1435); experiment: BSK_hDFCGF_MCSF: BioMAP Diversity Plus: hDFCGF Assay for Macrophage colony-stimulating factor (MCSF) Biomarker Activity (AID 2283060); conditions: primary human foreskin fibroblasts; actives raise or lower the signal
# Outline: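 M-CSF levels, determined by ELISA, are taken at 24 h after dosing human skin fibroblasts. Responses in either direction are fitted with DMSO serving as the baseline.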
# [2] = BSK_hDFCGF_SRB: Viability Assessment in the BioMAP Diversity Plus: hDFCGF Assay (AID 2283061); conditions: primary human foreskin fibroblasts;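 note: cells exposed to compound for 24 h before the read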
# Outline: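 Cells were dosed with test chemical, cultured 24 h, fixed with 10% TCA, then stained with 0.1% SRB and read at 560 nm. The fibroblasts were human foreskin primary cells, and DMSO served as baseline.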
# [3] = read-out: TIMP metallopeptidase inhibitor 1 (TIMP1), TIMP1 (gene 7076); experiment: BSK_hDFCGF_TIMP1: BioMAP Diversity Plus: hDFCGF Assay for TIMP metallopeptidase inhibitor 1 (TIMP1) Biomarker Activity (AID 2283062); conditions: primary human foreskin fibroblasts; actives raise or lower the signal
# Outline: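 Fibroblasts from human foreskin are treated with test chemical and harvested at 24 h. TIMP-1 is quantified by ELISA, and gain or loss of signal is scored against DMSO.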
# [4] = read-out: Monokine induced gamma interferon (MIG), CXCL9 (gene 4283); experiment: BSK_hDFCGF_MIG: BioMAP Diversity Plus: hDFCGF Assay for Monokine induced gamma interferon (MIG) Biomarker Activity (AID 2283063); conditions: primary human foreskin fibroblasts; actives raise or lower the signal
# Outline: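 MIG signal, determined by ELISA, reflects 24 h chemical exposure of human skin primary fibroblasts. DMSO serves as negative control and baseline.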
# [5] = read-out: Matrix Metallopeptidase 1 (MMP1), MMP1 (gene 4312); experiment: BSK_hDFCGF_MMP1: BioMAP Diversity Plus: hDFCGF Assay for Matrix Metallopeptidase 1 (MMP1) Biomarker Activity (AID 2283064); conditions: primary human foreskin fibroblasts; actives raise or lower the signal
# Outline: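 Primary human foreskin fibroblasts exposed to chemicals for 24 h; MMP1 measured by ELISA. Cytotoxicity tracked by SRB staining in parallel cultures; bidirectional fit relative to DMSO.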
# [6] = read-out: Vascular cell adhesion molecule 1 (VCAM1), VCAM1 (gene 7412); experiment: BSK_hDFCGF_VCAM1: BioMAP Diversity Plus: hDFCGF Assay for Vascular cell adhesion molecule 1 (VCAM1) Biomarker Activity (AID 2283065); conditions: primary human foreskin fibroblasts; actives raise or lower the signal;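 for AC50: VCAM-1 protein level quantified by ELISA after 24 h chemical exposure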
# Outline: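 Cells are dosed, cultured for 24 h, then VCAM-1 is quantified by ELISA; signal increases and decreases are both fitted relative to DMSO.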
# [7] = read-out: Plasminogen activator inhibitor-1 (PAI1), SERPINE1 (gene 5054); experiment: BSK_hDFCGF_PAI1: BioMAP Diversity Plus: hDFCGF Assay for Plasminogen activator inhibitor-1 (PAI1) Biomarker Activity (AID 2283066); conditions: primary human foreskin fibroblasts; actives raise or lower the signal
# Outline: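 Human foreskin fibroblasts in the hDFCGF system were dosed with compound for 24 h; PAI-1 was quantified by ELISA. Bidirectional curve fitting used DMSO as negative control and baseline.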
# [8] = read-out: Intercellular Adhesion Molecule 1 (ICAM1), ICAM1 (gene 3383); experiment: BSK_KF3CT_ICAM1: BioMAP Diversity Plus: KF3CT Assay for Intercellular Adhesion Molecule 1 (ICAM1) Biomarker Activity (AID 2283067); conditions: primary human keratinocytes with fibroblasts; actives raise or lower the signal
# Outline: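 Dose the keratinocyte/fibroblast co-culture, wait 24 h, measure ICAM-1 by ELISA, then fit increases or decreases against DMSO. Cytotoxicity is checked in parallel cultures by SRB total-protein staining.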
# [9] = read-out: Interferon-gamma inducible Protein 10 (IP10), CXCL10 (gene 3627); experiment: BSK_KF3CT_IP10: BioMAP Diversity Plus: KF3CT Assay for Interferon-gamma inducible Protein 10 (IP10) Biomarker Activity (AID 2283068); conditions: primary human keratinocytes with fibroblasts; actives raise or lower the signal
# Outline: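 KF3CT co-culture (keratinocytes + foreskin fibroblasts), 24 h compound, IP-10 by ELISA; bidirectional fit vs DMSO baseline.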
# [10] = BSK_KF3CT_SRB: Viability Assessment in the BioMAP Diversity Plus: KF3CT Assay (AID 2283069); conditions: primary human keratinocytes with fibroblasts;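 note: fitted for both signal gain and loss against DMSO baseline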
# Outline: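 Human keratinocyte and foreskin fibroblast co-culture exposed to chemical for 24 h. Total protein measured in parallel cultures by 0.1% sulforhodamine B staining after 10% TCA fixation, read at 560 nm; bidirectional fit relative to DMSO.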
# [11] = read-out: Interleukin-1 alpha (IL1a), IL1A (gene 3552); experiment: BSK_KF3CT_IL1a: BioMAP Diversity Plus: KF3CT Assay for Interleukin-1 alpha (IL1a) Biomarker Activity (AID 2283070); conditions: primary human keratinocytes with fibroblasts; actives raise or lower the signal
# Outline: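 Primary human keratinocyte plus foreskin fibroblast co-culture, dosed and measured at 24 h in 96-well plates. IL-1a level quantified by ELISA; bidirectional fit relative to DMSO.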
# [12] = read-out: Transforming growth factor beta 1 (TGFb1), TGFB1 (gene 7040); experiment: BSK_KF3CT_TGFb1: BioMAP Diversity Plus: KF3CT Assay for Transforming growth factor beta 1 (TGFb1) Biomarker Activity (AID 2283072); conditions: primary human keratinocytes with fibroblasts; actives raise or lower the signal
# Outline: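 Human keratinocyte plus foreskin fibroblast primary co-culture, dosed with chemical for 24 h. TGF-b1 quantified by ELISA. Activity fitted bidirectionally against DMSO negative control as baseline.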
# [13] = read-out: C-C motif chemokine 2 (Homo sapiens) (UniProt P13500); experiment: BSK_KF3CT_MCP1: BioMAP Diversity Plus: KF3CT Assay for Monocyte Chemoattractant Protein 1 (MCP1/CCL2) Biomarker Activity (AID 2283073); conditions: primary human keratinocytes with fibroblasts; actives raise or lower the signal
# Outline: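 Keratinocytes and foreskin fibroblasts were co-cultured, dosed with chemical, and sampled 24 h later. MCP-1 was quantified by ELISA, and the endpoint was analyzed with bidirectional fitting using DMSO as negative control.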
# [14] = read-out: Matrix Metallopeptidase 9 (MMP9), MMP9 (gene 4318); experiment: BSK_KF3CT_MMP9: BioMAP Diversity Plus: KF3CT Assay for Matrix Metallopeptidase 9 (MMP9) Biomarker Activity (AID 2283074); conditions: primary human keratinocytes with fibroblasts; actives raise or lower the signal;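 for AC50: MMP9 protein level quantified by ELISA in the co-culture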
# Outline: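 Human keratinocyte and foreskin fibroblast co-culture exposed to chemicals for 24 h; MMP9 biomarker measured by ELISA, bidirectional fitting relative to DMSO; cytotoxicity tracked by SRB total protein staining in parallel cultures.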
# [15] = read-out: urokinase plasminogen activator (uPA), PLAU (gene 5328); experiment: BSK_KF3CT_uPA: BioMAP Diversity Plus: KF3CT Assay for urokinase plasminogen activator (uPA) Biomarker Activity (AID 2283075); conditions: primary human keratinocytes with fibroblasts; actives raise or lower the signal
# Outline: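 Primary human keratinocyte/foreskin fibroblast co-culture exposed to chemical; uPA measured by ELISA at 24 h. Bidirectional fit versus DMSO, with parallel SRB total-protein staining for cytotoxicity.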
# [16] = read-out: CD40, CD40 (gene 958); experiment: BSK_LPS_CD40: BioMAP Diversity Plus: LPS Assay for CD40 Biomarker Activity (AID 2283076); conditions: primary human HUVEC with PBMC; actives raise or lower the signal
# Outline: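 CD40 signal, measured by ELISA, is fitted in both directions relative to DMSO vehicle. The system is an LPS-driven human vascular primary co-culture of endothelial cells and PBMC, sampled 24 h after compound addition.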
# [17] = read-out: Interleukin-8 (IL8), CXCL8 (gene 3576); experiment: BSK_LPS_IL8: BioMAP Diversity Plus: LPS Assay for Interleukin-8 (IL8) Biomarker Activity (AID 2283078); conditions: primary human HUVEC with PBMC; actives raise or lower the signal
# Outline: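 Endothelial cells and PBMC from human donors are co-cultured, treated with chemicals and LPS, then assayed for IL-8 by ELISA after 24 h. Parallel SRB staining (0.1% SRB after 10% TCA fixation, 560 nm) flags cytotoxicity.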
# [18] = BSK_LPS_SRB: Viability Assessment in the BioMAP Diversity Plus: LPS Assay (AID 2283079); conditions: primary human HUVEC with PBMC;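 note: total protein by sulforhodamine B absorbance as a cytotoxicity measure; measured one day after compound addition; fitted in both directions against DMSO so loss or gain of signal counts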
# Outline: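 Overt cytotoxicity was gauged by sulforhodamine B total-protein staining in a primary human vascular endothelial and mononuclear cell co-culture 24 h post-dosing. Activity was fitted in both directions relative to DMSO.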
# [19] = read-out: E-selectin (Homo sapiens) (UniProt P16581); experiment: BSK_LPS_Eselectin: BioMAP Diversity Plus: LPS Assay for Eselectin Biomarker Activity (AID 2283077); conditions: primary human HUVEC with PBMC; actives raise or lower the signal
# Outline: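 Signal of E-selectin, detected by ELISA, served as the endpoint; cells were umbilical vein endothelium with PBMC, read 24 h after treatment. DMSO defined baseline, and both increases and decreases were fitted.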
# [20] = read-out: TIMP metallopeptidase inhibitor 2 (TIMP2), TIMP2 (gene 7077); experiment: BSK_KF3CT_TIMP2: BioMAP Diversity Plus: KF3CT Assay for TIMP metallopeptidase inhibitor 2 (TIMP2) Biomarker Activity (AID 2283071); conditions: primary human keratinocytes with fibroblasts; actives raise or lower the signal
# Outline: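 Human primary keratinocyte/foreskin fibroblast co-culture dosed with chemical and sampled at 24 h. TIMP-2 levels quantified by ELISA; bidirectional fitting against DMSO negative control as baseline.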
# E-selectin (Homo sapiens), sequence (P16581 whole entry, looked up): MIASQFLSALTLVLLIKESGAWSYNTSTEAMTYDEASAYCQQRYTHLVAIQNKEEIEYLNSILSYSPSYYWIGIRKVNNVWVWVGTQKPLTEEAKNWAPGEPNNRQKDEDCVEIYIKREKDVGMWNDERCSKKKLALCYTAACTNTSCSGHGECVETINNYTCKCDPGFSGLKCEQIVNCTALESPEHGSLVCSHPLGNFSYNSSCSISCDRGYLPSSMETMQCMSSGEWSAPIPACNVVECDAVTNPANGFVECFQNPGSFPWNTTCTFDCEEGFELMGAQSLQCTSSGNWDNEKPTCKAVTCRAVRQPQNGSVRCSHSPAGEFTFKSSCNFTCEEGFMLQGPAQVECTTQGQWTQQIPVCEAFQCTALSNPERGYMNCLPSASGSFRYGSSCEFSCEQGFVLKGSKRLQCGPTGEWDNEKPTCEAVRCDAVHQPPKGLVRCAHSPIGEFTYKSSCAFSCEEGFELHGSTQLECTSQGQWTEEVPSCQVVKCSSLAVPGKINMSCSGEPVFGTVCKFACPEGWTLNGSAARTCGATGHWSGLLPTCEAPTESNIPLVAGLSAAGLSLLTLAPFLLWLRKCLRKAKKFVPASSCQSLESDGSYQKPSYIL
smiles,measurement,setting,value
O=[N+]([O-])c1ccc(Cl)c(Cl)c1,outcome,[1],inactive
same,outcome,[2],inactive
same,outcome,[3],inactive
same,outcome,[4],inactive
same,outcome,[5],inactive
same,outcome,[6],inactive
same,outcome,[7],inactive
same,outcome,[8],inactive
same,outcome,[9],inactive
same,outcome,[10],inactive
same,outcome,[11],inactive
same,outcome,[12],inactive
same,outcome,[13],inactive
same,outcome,[14],inactive
same,outcome,[15],inactive
same,outcome,[16],inactive
same,outcome,[17],inactive
same,outcome,[18],inactive
COCCOCCO,outcome,[1],inactive
same,outcome,[2],inactive
same,outcome,[3],inactive
same,outcome,[4],inactive
same,outcome,[5],inactive
same,outcome,[6],inactive
same,outcome,[7],inactive
same,outcome,[8],inactive
same,outcome,[9],inactive
same,outcome,[10],inactive
same,outcome,[11],inactive
same,outcome,[12],inactive
same,AC50,[13],254 nM (active)
same,outcome,[14],inactive
same,outcome,[15],inactive
same,outcome,[16],inactive
same,outcome,[19],inactive
same,outcome,[17],inactive
same,outcome,[18],inactive
c1nc[nH]n1,outcome,[1],inactive
same,outcome,[2],inactive
same,outcome,[3],inactive
same,outcome,[4],inactive
same,outcome,[5],inactive
same,outcome,[6],inactive
same,outcome,[7],inactive
same,outcome,[8],inactive
same,outcome,[9],inactive
same,outcome,[10],inactive
same,outcome,[11],inactive
same,outcome,[12],inactive
same,outcome,[13],inactive
same,outcome,[14],inactive
same,outcome,[15],inactive
same,outcome,[16],inactive
same,outcome,[17],inactive
same,outcome,[18],inactive
CC(Cl)CN(C)C (configuration not stated),outcome,[1],inactive
same,outcome,[2],inactive
same,outcome,[3],inactive
same,outcome,[4],inactive
same,outcome,[5],inactive
same,outcome,[6],inactive
same,outcome,[7],inactive
same,outcome,[8],inactive
same,outcome,[9],inactive
same,outcome,[10],inactive
same,outcome,[11],inactive
same,outcome,[12],inactive
same,outcome,[13],inactive
same,AC50,[14],88.9 nM (active)
same,outcome,[15],inactive
same,outcome,[16],inactive
same,outcome,[17],inactive
same,outcome,[18],inactive
CCOP(=S)(OCC)SCSCC,outcome,[1],inactive
same,outcome,[2],inactive
same,outcome,[3],inactive
same,outcome,[4],inactive
same,outcome,[5],inactive
same,outcome,[6],inactive
same,outcome,[7],inactive
same,outcome,[8],inactive
same,outcome,[10],inactive
same,outcome,[11],inactive
same,outcome,[20],inactive
same,outcome,[12],inactive
same,outcome,[13],inactive
same,outcome,[14],inactive
same,outcome,[15],inactive
same,outcome,[16],inactive
same,outcome,[19],inactive
same,outcome,[17],inactive
same,outcome,[18],inactive
N#Cc1c(-c2ccc(Cl)cc2)[nH]c(C(F)(F)F)c1Br,AC50,[1],56.6 nM (active)
same,AC50,[2],3970 nM (active)
same,AC50,[3],6180 nM (active)
same,AC50,[4],20000 nM (active)
same,outcome,[5],inactive
same,AC50,[6],2900 nM (active)
same,AC50,[7],390 nM (active)
same,outcome,[8],inactive
same,AC50,[9],8000 nM (active)
same,outcome,[10],inactive
same,outcome,[11],inactive
same,outcome,[20],inactive
same,AC50,[12],186 nM (active)
same,AC50,[13],62.1 nM (active)
same,AC50,[14],3970 nM (active)
same,outcome,[15],inactive
same,AC50,[16],4050 nM (active)
same,outcome,[19],inactive
same,AC50,[17],4180 nM (active)
same,AC50,[18],3970 nM (active)
C=CC(=O)OCC(CC)(COC(=O)C=C)COC(=O)C=C,AC50,[1],2110 nM (active)
same,AC50,[2],1320 nM (active)
same,AC50,[3],1110 nM (active)
same,AC50,[4],1400 nM (active)
same,AC50,[5],3850 nM (active)
same,AC50,[6],1070 nM (active)
same,AC50,[7],1080 nM (active)
same,AC50,[8],2160 nM (active)
same,AC50,[9],3170 nM (active)
same,AC50,[10],3150 nM (active)
same,AC50,[11],2160 nM (active)
same,AC50,[20],5380 nM (active)
same,AC50,[12],2370 nM (active)
same,AC50,[13],2350 nM (active)
same,AC50,[14],2340 nM (active)
same,AC50,[15],3110 nM (active)
same,AC50,[16],1350 nM (active)
same,AC50,[19],2930 nM (active)
same,outcome,[17],inactive
same,AC50,[18],2430 nM (active)
